SMILES strings stand for the structures. Results filed as inconclusive are left out. Active and inactive are the calls of the source. Calls come from the whole dose curve; as a rule, active = well fitted cell-killing curve with a large enough effect; inconclusive = small, poorly fitted or top-dose-only effect, or effect the other way; inactive = no such curve, though single readings can be large or run the other way.
Potency is the fitted concentration of half-maximal effect.

For the test, the system named is PA-1. The experiment in a line: Confirmatory qHTS for gynecologic anti-cancer compounds from libraries of approved drugs and bioactive compounds. Note: nearly all actives have a fitted effect of over 55% in size. The following applies: gynecologic cancer cell panel viability, ATPlite luminescence, 48 h; series mostly up to 57.6 µM. In outline: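 Seeding 1,000 cells per well preceded overnight (16 h) attachment, after which 48 h drug treatment across 57.5 uM–0.977 nM (11 points) was applied. Remaining cellular ATP, detected by ATPlite luminescence, defined IC50.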
Take `COc1cccc2cc(-c3nc(C4CCC(C(=O)O)CC4)n4ncnc(N)c34)[nH]c12` (stereo unspecified): the Potency was 9.68 µM (active). For `COc1ccc2c(c1OC)C(=O)O[C@@H]2[C@H]1c2c(cc3c(c2OC)OCO3)CCN1C`, the Potency is 24.3 µM (active). Then `C=CC(=O)Nc1cccc(Oc2nc(Nc3ccc(N4CCN(C)CC4)cc3)ncc2Cl)c1`, with 7.69 µM (active). Consider `NC(=O)Nc1cc(-c2cccc(F)c2)sc1C(=O)NC1CCCNC1` (stereo unspecified), for which the Potency was 1.72 µM (active).

On to `COc1ccc(-c2nc3ccc(C4=NNC(=O)CC4C)cc3[nH]2)cc1` (stereo unspecified), for which the Potency was 21.7 µM (active).

Regarding `COc1cc2c(Nc3ccc(NC(=O)c4ccccc4)cc3)ncnc2cc1OCCCN1CCOCC1`, the Potency was 34.3 µM (active).

(Values after PubChem BioAssay AID1345085 (National Center for Advancing Translational Sciences (NCATS), 2018).)
